# Assay results published in PubChem BioAssay (NCATS).
# “And” between values parts separate entries of the source, which are not always exact repeats. Equal entries are not always repeated. Records with an inconclusive call do not appear. Entries that show only a call come without a potency. Unmarked numbers belong to inactive results. The source made the active and inactive calls. Unless noted, calls come from the whole dose curve; as a rule, active = well fitted curve in the direction sought with a large enough effect; inconclusive = small, poorly fitted or top-dose-only effect, or another doubt; inactive = no such curve, though single readings can be large; an effect the other way counts as inactive or inconclusive.
# Tests used:
# [1] = biological target: Calcium and integrin-binding protein 1 (Homo sapiens) (UniProt Q99828); test: Validation qHTS for Identification of Calcium Integrin Binding protein 1 (CIB1) Competitor (AID 1508618)
# Calcium and integrin-binding protein 1 (Homo sapiens), sequence (Q99828 whole entry, looked up): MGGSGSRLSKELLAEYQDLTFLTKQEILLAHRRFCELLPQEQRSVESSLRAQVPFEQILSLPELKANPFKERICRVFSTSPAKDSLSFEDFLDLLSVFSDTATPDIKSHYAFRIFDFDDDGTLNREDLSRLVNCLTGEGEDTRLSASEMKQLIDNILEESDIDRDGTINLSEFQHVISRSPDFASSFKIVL
# Summary of the method: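 CIB1-GST (1 uM final) in 5 mM HEPES pH 7.4, 125 mM NaCl, 5 mM CaCl2, 0.01% Tween20 was preincubated 15 min at room temperature with compound (up to 114 uM), then FITC-alphaIIb peptide (100 nM) added for 15 min; fluorescence polarization read.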
# [2] = biological target: Calcium and integrin-binding protein 1 (Homo sapiens) (UniProt Q99828); test: Primary qHTS for Identification of Calcium Integrin Binding Protein 1 (CIB1) Competitor (AID 1508620);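 note: GST tagged CIB1 binding a fluorescein labelled alphaIIb integrin peptide tracer; top concentration of the series differs between compounds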
# Summary of the method: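 Fluorescence polarization competition: GST-tagged CIB1 (1 uM final) preincubated with compound 15 min at room temperature, then FITC-labelled alphaIIb peptide (100 nM final) added. After 15 min at room temperature, polarization read at Ex 480/Em 540.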
# [3] = Confirmatory qHTS for small molecule stabilizers of the endoplasmic reticulum resident proteome: Secreted ER Calcium Modulated Protein (SERCaMP) assay (AID 1508628); note: nearly all actives have a fitted effect of over 40% in size; note: potency is the fitted concentration of half-maximal effect
# Summary of the method: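 Reporter secretion upon ER calcium depletion (100 nM thapsigargin, 4 h, 37C) is measured as medium luminescence with coelenterazine, after 16 h compound pretreatment of SH-SY5Y-GLuc-SERCaMP cells; primary at three concentrations up to 38.3 uM, follow-up at 11 (up to 76.6 uM).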
# [4] = Primary qHTS for small molecule stabilizers of the endoplasmic reticulum resident proteome: Secreted ER Calcium Modulated Protein (SERCaMP) assay (AID 1508630)
# Summary of the method: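 The SH-SY5Y reporter protocol was run at 3 concentrations up to 38.3 uM (primary) or 11 concentrations (follow-up): 16 h compound, 100 nM thapsigargin for 4 h, then extracellular luciferase luminescence.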
# [5] = biological target: Cytochrome P450 2C9 (Homo sapiens) (UniProt P11712); test: Cytochrome P450 family 2 subfamily C member 9 (CYP2C9) small molecule antagonists: luciferase biochemical (cell-free) qHTS assay (AID 1645842; active = well fitted curve in the direction sought with a large enough effect in the repeat runs; an effect the other way counts as inactive or inconclusive; note: nearly all actives have a fitted effect of over 55% in size; note: potency is the fitted concentration of half-maximal effect)
# Cytochrome P450 2C9 (Homo sapiens), sequence (P11712 whole entry, looked up): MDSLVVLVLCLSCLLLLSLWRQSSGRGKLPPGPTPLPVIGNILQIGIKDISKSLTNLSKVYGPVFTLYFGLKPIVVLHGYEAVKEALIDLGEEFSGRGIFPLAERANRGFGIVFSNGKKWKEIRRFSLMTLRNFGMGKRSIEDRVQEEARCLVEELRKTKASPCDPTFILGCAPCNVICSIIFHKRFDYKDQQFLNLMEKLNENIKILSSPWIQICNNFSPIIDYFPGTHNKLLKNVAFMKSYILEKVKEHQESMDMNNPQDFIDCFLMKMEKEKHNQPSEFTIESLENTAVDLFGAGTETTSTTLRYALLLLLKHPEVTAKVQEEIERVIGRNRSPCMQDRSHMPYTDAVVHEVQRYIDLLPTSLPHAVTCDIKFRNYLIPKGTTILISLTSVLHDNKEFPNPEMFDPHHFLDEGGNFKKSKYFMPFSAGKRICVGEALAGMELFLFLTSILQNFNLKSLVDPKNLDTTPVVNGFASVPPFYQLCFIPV
# Summary of the method: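 P450-Glo CYP2C9 system: proluciferin substrate with enzyme in mix containing 0.4% BSA, 10 min at room temperature, then NADPH regeneration solution added and incubated 1 h at 37C. Detection reagent stopped reaction; luminescence read after 20 min as RLU.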
# [6] = A High-Content qHTS Against Drug Library for the Identification of Small Molecules that Inhibit DYT1 Early Onset Primary Dystonia-Associated Cell Pathology (AID 1645839; calls by dose curve; note: series mostly up to about 46 µM)
# Summary of the method: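 Cells were seeded and left for 24 h, then dosed with compound alongside tetracycline induction of mutant EGFP-TorsinA. They were incubated for 48 h, fixed in 4% paraformaldehyde, permeabilized and imaged for mislocalization (%pathology) and cell count.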
# [7] = Counterscreen qHTS for small molecule stabilizers of the endoplasmic reticulum resident proteome: GLuc-NoTag assay (AID 1508627); note: potency is the fitted concentration of half-maximal effect
# Summary of the method: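 Counterscreen line: SH-SY5Y-GLuc-NoTag. Seed, 5 h; compound, 19 h; thapsigargin 100 nM, 4 h; 37C/5% CO2. Readout: secreted GLuc luminescence, coelenterazine 0.07x final, no lysis.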
# [8] = biological target: Cytochrome P450 3A4 (Homo sapiens) (UniProt P08684); test: Cytochrome P450 family 3 subfamily A member 4 (CYP3A4) small molecule antagonists: luciferase qHTS assay (AID 1645841; active = well fitted curve in the direction sought with a large enough effect in the repeat runs; an effect the other way counts as inactive or inconclusive; note: nearly all actives have a fitted effect of over 45% in size)
# Cytochrome P450 3A4 (Homo sapiens), sequence (P08684 whole entry, looked up): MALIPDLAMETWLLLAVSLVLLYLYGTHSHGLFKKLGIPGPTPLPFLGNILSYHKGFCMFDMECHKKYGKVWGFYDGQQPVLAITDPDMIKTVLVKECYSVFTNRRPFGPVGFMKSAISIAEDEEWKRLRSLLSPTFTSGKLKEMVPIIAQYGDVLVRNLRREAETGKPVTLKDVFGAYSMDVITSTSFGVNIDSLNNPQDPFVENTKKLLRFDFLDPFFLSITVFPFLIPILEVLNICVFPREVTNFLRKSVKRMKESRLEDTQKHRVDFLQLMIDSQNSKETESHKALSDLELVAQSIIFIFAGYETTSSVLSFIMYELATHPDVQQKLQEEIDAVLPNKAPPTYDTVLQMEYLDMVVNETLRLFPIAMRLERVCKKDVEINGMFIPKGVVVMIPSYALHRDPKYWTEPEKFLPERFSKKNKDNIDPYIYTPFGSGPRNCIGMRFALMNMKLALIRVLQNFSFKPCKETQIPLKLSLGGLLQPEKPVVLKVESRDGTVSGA
# Summary of the method: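 P450-Glo CYP3A4 enzyme with proluciferin substrate preincubated 10 min with compound at room temperature, then NADPH regeneration 1 h. Luciferin detection reagent added for 20 min; luminescence recorded. Ketoconazole positive control.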
# [9] = Cell Viability qHTS for small molecule stabilizers of the endoplasmic reticulum resident proteome (AID 1508629); details: cell viability counter-screen, 100 nM thapsigargin for final 4 h;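 note: compound exposure about 46 h in total before the viability read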; note: potency is the fitted concentration of half-maximal effect;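 for max response: human SH-SY5Y neuroblastoma cells carrying the GLuc-SERCaMP reporter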
# [10] = biological target: Cytochrome P450 2D6 (Homo sapiens) (UniProt P10635); test: Cytochrome P450 family 2 subfamily D member 6 (CYP2D6) small molecule antagonists: luciferase biochemical (cell-free) qHTS assay (AID 1645840; active = well fitted curve in the direction sought with a large enough effect in the repeat runs; an effect the other way counts as inactive or inconclusive; note: nearly all actives have a fitted effect of over 55% in size; note: potency is the fitted concentration of half-maximal effect)
# Cytochrome P450 2D6 (Homo sapiens), sequence (P10635 whole entry, looked up): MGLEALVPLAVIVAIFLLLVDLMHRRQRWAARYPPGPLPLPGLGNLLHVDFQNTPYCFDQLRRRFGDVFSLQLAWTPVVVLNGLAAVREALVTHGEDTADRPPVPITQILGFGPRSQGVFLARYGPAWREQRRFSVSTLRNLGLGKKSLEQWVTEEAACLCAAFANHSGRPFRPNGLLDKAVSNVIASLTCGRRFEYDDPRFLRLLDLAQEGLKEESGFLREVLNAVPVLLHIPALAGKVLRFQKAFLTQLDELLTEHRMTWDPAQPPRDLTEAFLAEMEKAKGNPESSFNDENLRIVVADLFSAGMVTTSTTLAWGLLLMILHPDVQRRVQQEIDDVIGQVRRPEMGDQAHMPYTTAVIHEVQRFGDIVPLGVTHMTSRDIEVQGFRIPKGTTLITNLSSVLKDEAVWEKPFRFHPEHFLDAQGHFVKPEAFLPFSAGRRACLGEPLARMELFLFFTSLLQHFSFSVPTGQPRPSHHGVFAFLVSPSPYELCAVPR
# Summary of the method: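 P450-Glo CYP2D6 system: proluciferin substrate converted by enzyme to luciferin, read by luminescence proportional to activity. Enzyme-substrate mix with compound 10 min at room temperature, then NADPH regeneration 1 h before detection reagent.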
smiles,measurement,setting,value
CC(C)NCC(O)c1ccc(O)c(O)c1 (stereo unspecified),Potency,[1],inactive
same,Potency,[2],inactive
same,Potency,[3],inactive
same,Potency,[4],inactive
same,Potency,[5],inactive
NC(CO)C(=O)NNCc1ccc(O)c(O)c1O (stereo unspecified),Potency,[1],inactive
same,Potency,[2],inactive
same,Potency,[4],inactive
same,Potency,[6],inactive
O=C(c1ccc(OCCN2CCCCC2)cc1)c1c(-c2ccc(O)cc2)sc2cc(O)ccc12,Potency,[1],inactive
same,Potency,[2],inactive
same,Potency,[7],inactive
same,Potency,[3],inactive
COc1ccccc1OCC(O)CN1CCN(CC(=O)Nc2c(C)cccc2C)CC1 (stereo unspecified),Potency,[1],inactive
same,Potency,[2],inactive
same,Potency,[4],inactive
same,Potency,[6],inactive
NC(=O)NO,Potency,[1],inactive
same,Potency,[2],inactive
same,Potency,[4],inactive
same,Potency,[6],inactive
CCN1CCCC1CNC(=O)c1cc(S(=O)(=O)CC)c(N)cc1OC (stereo unspecified),outcome,[8],inactive
O=c1c(O)c(-c2ccc(O)c(O)c2)oc2cc(O)cc(O)c12,Potency,[2],inactive
same,Potency,[7],inactive
same,max response,[9],-19.3% and 6.63% and -20.3%
same,Potency,[4],inactive
CC(COc1ccccc1)N(CCCl)Cc1ccccc1 (stereo unspecified),Potency,[2],inactive
same,Potency,[4],inactive
same,Potency,[6],inactive
same,Potency,[5],12.1 µM (active)
Cc1cnc(C(=O)NCCc2ccc(S(=O)(=O)NC(=O)NC3CCCCC3)cc2)cn1,Potency,[6],inactive
CS(=O)(=O)CCNCc1ccc(-c2ccc3ncnc(Nc4ccc(OCc5cccc(F)c5)c(Cl)c4)c3c2)o1,Potency,[2],inactive
same,Potency,[3],inactive
same,Potency,[4],inactive
CC#C[C@]1(O)CC[C@H]2[C@@H]3CCC4=CC(=O)CCC4=C3[C@@H](c3ccc(N(C)C)cc3)C[C@@]21C,Potency,[1],inactive
same,Potency,[2],inactive
same,Potency,[4],inactive
same,Potency,[5],1.74 µM (active)
C[C@@H]1CC(=O)NN=C1c1ccc(NN=C(C#N)C#N)cc1,Potency,[2],inactive
same,Potency,[7],14.1 µM (active) and 28.2 µM (active)
same,Potency,[3],15.8 µM (active)
same,max response,[9],-18.7%
same,Potency,[4],inactive
same,Potency,[6],inactive
same,Potency,[5],977 nM (active) and 692 nM (active)
Clc1ccccc1C(c1ccccc1)(c1ccccc1)n1ccnc1,Potency,[2],inactive
same,Potency,[10],9.77 µM (active)
same,Potency,[5],0.977 µM (active)
Cc1ccc(-c2cc(C(F)(F)F)nn2-c2ccc(S(N)(=O)=O)cc2)cc1,Potency,[1],inactive
same,Potency,[2],inactive
same,Potency,[4],inactive
same,Potency,[5],12.3 µM (active)
CC1(C)O[C@H]2CC(=O)OC[C@]23[C@H]2CC[C@@]4(C)[C@H](c5ccoc5)OC(=O)[C@H]5O[C@]54[C@]2(C)C(=O)C[C@@H]13,Potency,[2],inactive
same,Potency,[4],inactive
same,Potency,[6],inactive
same,Potency,[5],inactive
COc1ccc(CCN(C)CCCC(C#N)(c2ccc(OC)c(OC)c2)C(C)C)cc1OC (stereo unspecified),Potency,[7],inactive
same,Potency,[3],20 µM (active)
same,max response,[9],-5.84%
same,Potency,[4],inactive
COc1ccc2c(c1)c(CC(=O)O)c(C)n2C(=O)c1ccc(Cl)cc1,Potency,[1],inactive
same,Potency,[2],inactive
same,Potency,[4],inactive
same,Potency,[5],11 µM (active)
CC(C(=O)O)c1cccc(C(=O)c2ccccc2)c1 (stereo unspecified),Potency,[6],inactive
same,Potency,[5],19.5 µM (active)
Cc1cn([C@H]2C[C@H](N=[N+]=[N-])[C@@H](CO)O2)c(=O)[nH]c1=O,Potency,[2],inactive
same,Potency,[4],inactive
same,Potency,[6],inactive
same,Potency,[10],inactive
same,Potency,[5],inactive
COc1nc(C)nc(Cl)c1NC1=NCCN1,Potency,[1],inactive
same,Potency,[2],inactive
same,Potency,[6],inactive
same,Potency,[5],inactive
CC1(CN2CCC(n3c(=O)[nH]c4ccccc43)CC2)OCc2ccccc2-n2cccc21 (stereo unspecified),Potency,[2],inactive
same,Potency,[4],inactive
same,Potency,[5],9.77 µM (active)
Cc1ccc(C(=O)Nc2ccc(S(=O)(=O)O)c3cc(S(=O)(=O)O)cc(S(=O)(=O)O)c23)cc1NC(=O)c1cccc(NC(=O)Nc2cccc(C(=O)Nc3cc(C(=O)Nc4ccc(S(=O)(=O)O)c5cc(S(=O)(=O)O)cc(S(=O)(=O)O)c45)ccc3C)c2)c1,Potency,[2],inactive
same,Potency,[3],15.8 µM (active)
same,Potency,[4],inactive
same,Potency,[6],inactive
same,Potency,[10],inactive
same,Potency,[5],inactive
OCCN1CCN(CCCN2c3ccccc3Sc3ccc(C(F)(F)F)cc32)CC1,Potency,[2],inactive
same,Potency,[4],inactive
CN(C)C(=N)N=C(N)N,Potency,[2],inactive
same,Potency,[6],inactive
Cn1ccc2cc3c(cc21)CCN3C(=O)Nc1cccnc1,Potency,[1],inactive
same,Potency,[2],inactive
same,Potency,[4],inactive
same,Potency,[5],inactive
COc1cc2nc(N(C)CCCNC(=O)C3CCCO3)nc(N)c2cc1OC (stereo unspecified),Potency,[1],inactive
same,Potency,[2],inactive
same,Potency,[4],inactive
same,Potency,[5],inactive
Nc1nc2c(ncn2COC(CO)CO)c(=O)[nH]1,Potency,[1],inactive
same,Potency,[2],inactive
same,Potency,[6],inactive
same,Potency,[5],inactive
CCOC(=O)Nc1ccc(NCc2ccc(F)cc2)nc1N,Potency,[2],inactive
same,Potency,[4],inactive
same,Potency,[6],inactive
Cc1ccccc1N1C(=O)c2cc(S(N)(=O)=O)c(Cl)cc2NC1C (stereo unspecified),Potency,[2],inactive
same,Potency,[4],inactive
same,Potency,[6],inactive
same,Potency,[5],inactive
CN(Cc1cnc2nc(N)nc(N)c2n1)c1ccc(C(=O)N[C@@H](CCC(=O)O)C(=O)O)cc1,Potency,[2],inactive
same,Potency,[4],inactive
same,Potency,[6],inactive
CC(C)Cc1ccc(C(C)C(=O)O)cc1 (stereo unspecified),Potency,[4],inactive
same,Potency,[6],inactive
same,Potency,[5],inactive
CC[N+](CC)(CC)CCOc1cccc(OCC[N+](CC)(CC)CC)c1OCC[N+](CC)(CC)CC,Potency,[4],inactive
same,Potency,[6],inactive
same,Potency,[10],inactive
same,Potency,[5],inactive
CC1COc2c(N3CCN(C)CC3)c(F)cc3c(=O)c(C(=O)O)cn1c23 (stereo unspecified),Potency,[4],inactive
same,Potency,[6],inactive
same,Potency,[5],inactive
O=C(Nc1ccc([N+](=O)[O-])cc1Cl)c1cc(Cl)ccc1O,Potency,[2],inactive
same,Potency,[7],3.98 µM (active)
same,Potency,[3],inactive
same,Potency,[9],5.01 µM (active)
same,Potency,[4],inactive
same,Potency,[5],4.77 µM (active)
CN(C)CCCN1c2ccccc2CCc2ccc(Cl)cc21,Potency,[3],inactive
same,max response,[9],-4.23%
same,Potency,[4],inactive
same,Potency,[5],inactive
Cn1c(=O)c2c(ncn2C)n(C)c1=O,Potency,[7],inactive
same,Potency,[3],inactive
same,max response,[9],8.95% [middle of 5 runs]
same,Potency,[4],inactive
same,Potency,[6],inactive
same,Potency,[5],inactive
